Test results as given in PMC12136788.
Substitutions are numbered along the chain they refer to. In all, about 24,000 sequences were measured (“enrichment r”: median about 0.99, highest 2% from about 3.7 on). The full list was thinned out, with the highest values kept by preference.

T1: UNK ZnF1-3 (human, UniProt Q9C0B0 31-174)
T1 sequence: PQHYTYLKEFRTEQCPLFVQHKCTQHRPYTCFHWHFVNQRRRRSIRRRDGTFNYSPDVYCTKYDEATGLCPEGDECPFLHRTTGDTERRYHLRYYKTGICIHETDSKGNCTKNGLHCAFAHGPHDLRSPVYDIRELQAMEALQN

B1: 7301359_7301479_2013_3pUTR_ENSMUSG00000024764_ENSMUST00000025675|mouse|control|control (ssRNA)
RNA: GGGAGUUCUACAGUCCGACGAUCGACACCCAUGACAGGAAAGCAGUGGUACGCCACUGAAAGGCAUCCCAGGGGUGCCAAGACAGUGGCACGAGUGCCUCAUUGAGGCGGUGAGGGGUGGGGCUCGGGAGAACAGGCAAAGGGCAACAGAGGAUUGAGCAUCA
B2: chr12:39756943:39756944:-_ENSG00000139116_ENST00000544797|hu_mus|hu_hu_hu_mus_False|8_28 (ssRNA)
RNA: GGGAGUUCUACAGUCCGACGAUCGGUUUGGCUGUUACCCCCAAGGGAAUCCUGCAAGAGUCUUGUCAGCUUAGAGUCUCUGUAAGGGACAUGGGUGGCUCUCUUGCUCUUGUCUCCCAAGGCGCUGAUUACAUUGCCAAGAGCCAACAGAGGAUUGAGCAUCA
B3: chr1:109605286:109605287:-_ENSG00000197780_ENST00000461096|hu_mus|hu_hu_hu_mus_True|78_98 (ssRNA)
RNA: GGGAGUUCUACAGUCCGACGAUCAAGUUUCAGAGUAUUCAGUGAUCACCUCUUUAACAAUUGUAAUCCUUAUUAUAAGCUAAGCAGAAUAAUAAUUUAAUACCGUAAGUGAACUACACACAAAGCCUGAACCGCGAAAAUGGUCAACAGAGGAUUGAGCAUCA
B4: chr11:69466387:69466388:+_ENSG00000110092_ENST00000227507|hu_hu|motif|central (ssRNA)
RNA: GGGAGUUCUACAGUCCGACGAUCACACGUAAAGGAUGGAACCUAAUCCUCUCCCGAGACGCCUCCUUUGUGUUAAUGCCGGUUCUUACAACAGAGAAACAAGUACAUUAAUAUAAAAACGAGUUGAUUAUUGGGGUAUAAAAUCAACAGAGGAUUGAGCAUCA
B5: chr1:46159212:46159213:+_ENSG00000159596_ENST00000372025|hu_mus|hu_hu_hu_mus_True|58_58 (ssRNA)
RNA: GGGAGUUCUACAGUCCGACGAUCUCUGAUCCCUCCCAAGAAAGCUAGGAAACCGGCUCCAUAAGCCAUCUGAGUGAAAGCUAAUAUGGGGAUAUAAGACUUUGUUAUUACCAUGAGAAGUGGGGGAGCAGUAAAGGGGAUUAACAACAGAGGAUUGAGCAUCA
B6: chr13:48835921:48835922:+_ENSG00000136156_ENST00000378565|hu_hu|FALSE|FALSE (ssRNA)
RNA: GGGAGUUCUACAGUCCGACGAUCGAUAUGGGUUAUACAAAUUAGUAACACAAGUUAUUUCUUAAAUUCCAAACAUUUUCUAAAAUAUUAUUACAGCAGAUGCCUAGGAUAUUAAAACAUAAAGGUGGAAAUCAUUCUCUAAAUCAACAGAGGAUUGAGCAUCA
B7: chr11:69466387:69466388:+_ENSG00000110092_ENST00000227507|hu_hu|FALSE|FALSE (ssRNA)
RNA: B4 RNA with G80U, G81A
B8: chr5:128440902:128440903:+_ENSG00000066583_ENST00000173527|hu_mus|hu_hu_hu_mus_True|1_58 (ssRNA)
RNA: GGGAGUUCUACAGUCCGACGAUCUUGAACGGUGCUGCCAAGUCCUUUGGGGUAUUGUUCCGUUAUGAUAACUGGAAUUCCUAAAAUCCGAGCUCCUUGCAACAGUCUCUGUCCCACACUAAUGAUGUCCCCAAAGUACUUGAUCAACAGAGGAUUGAGCAUCA
B9: chr2:27445747:27445748:+_ENSG00000084774_ENST00000264705|hu_hu|FALSE|FALSE (ssRNA)
RNA: GGGAGUUCUACAGUCCGACGAUCGGAGGCAGGGUCACCAGGCCCAUUACUUAAGAAGAGACCCUCAUACUCUUGGCUGUCUAGUGCAUGGUCCCAGGGUACCACAGUGACCUCAGCCCCACGCUGGCAGAGGCAUCGGAUCUGCAACAGAGGAUUGAGCAUCA
B10: chr9:95013113:95013114:-_ENSG00000196305_ENST00000443024|hu_hu|hu_hu_hu_mus_False|68_88 (ssRNA)
RNA: GGGAGUUCUACAGUCCGACGAUCCUCAGUCAGAAAGGGCGUGUAAGGAGCCAUAAGUCUGCACAGAGAAAGCAGAACACUGAACAGUGUCUCCAGAGCCAUGACACAGUCUUCCACCCCACUCUCACCCUUUAACCUCCUCCUCAACAGAGGAUUGAGCAUCA
B11: 142899929_142900494_654_CDS_ENSMUSG00000031004_ENSMUST00000033310|mouse|control|control (ssRNA)
RNA: GGGAGUUCUACAGUCCGACGAUCAAGGCCCUUGGCAUACACAAAAGAUCUUCUUGAAGCAGUCAUUUUUGAAGCUUUGGUAUCUUGACCUUCCCCAUCAGGGUCAGCACAGAAGCUAUCUCUUGAGGCUCGCCUUGAUGGUUCCAACAGAGGAUUGAGCAUCA
B12: chr15:57879074:57879075:-_ENSMUSG00000022361_ENSMUST00000070143|mus_hu|motif|central (ssRNA)
RNA: GGGAGUUCUACAGUCCGACGAUCCAGCUGUCUGAGUGAGGAAAUCAGCUACAUUGCAGCAUUUUGGAAUUACUAAUAAAGCGGUAGUUAAAAAAUAAAAAGUUUAUAAAAAUGAAAGCAGCAUGCAUAUUCAAGGCUUUUUCACAACAGAGGAUUGAGCAUCA
B13: chr12:111890518:111890519:-_ENSG00000204842_ENST00000389154|hu_hu|FALSE|FALSE (ssRNA)
RNA: GGGAGUUCUACAGUCCGACGAUCUUGGAUGUUACAAGAAAUCAACAUAUAUAUUUUAAAAACAAAAUAAAUGAAAUUCUAGUUUUCUGUGCUUCCAGUUGGUAGAAGCAGUAGAAGGGAGGAGGGAAUUUGGCCUUUCGGUUCCAACAGAGGAUUGAGCAUCA
B14: chr15:57879074:57879075:-_ENSMUSG00000022361_ENSMUST00000070143|mus_hu|FALSE|FALSE (ssRNA)
RNA: B12 RNA with G82U, G83A
B15: chr6:136509389:136509390:+_ENSMUSG00000030213_ENSMUST00000032335|mus_hu|FALSE|FALSE (ssRNA)
RNA: GGGAGUUCUACAGUCCGACGAUCAAUAUUAUUAUCAGCUUUAUUUUUCUCAUCCAAUGAGUCUUUACUCUGAAUUUGCUCUAAUUUUUCAUCAGCUCCAUUUUUUUCAAGAAAAUCAUCAUCUUUAUUGCUACUUGGUUCUAUCAACAGAGGAUUGAGCAUCA
B16: chr12:98991669:98991670:+_ENSG00000075415_ENST00000552981|hu_mus|motif|central (ssRNA)
RNA: GGGAGUUCUACAGUCCGACGAUCGAAUCCAUUAAAUAUGCCUUUGUACUUCUGAGGGUCCACCUGCAUGCGGCACUUUACGGAGUCCAGGGGAACAACAGCAGUGUGUGUCAGCCCACAACUUAAGACCCCACCAAAGCCACACAACAGAGGAUUGAGCAUCA
B17: chr4:115894766:115894767:+_ENSMUSG00000028698_ENSMUST00000030464|mus_hu|mus_mus_mus_hu_True|1_98 (ssRNA)
RNA: GGGAGUUCUACAGUCCGACGAUCUUCCACACGGAAAGUACUUGGGGGUUUUCCAACGGCCAGUACCAGUCCGGCCAAACUACCCGAACAGGGUCCUCCCCCUCUCUCCUACAGAACACAACAAAAUGCCCCCGAACCCCGAACCAACAGAGGAUUGAGCAUCA
B18: chr2:69705335:69705336:+_ENSMUSG00000068882_ENSMUST00000090852|mus_mus|FALSE|FALSE (ssRNA)
RNA: GGGAGUUCUACAGUCCGACGAUCUUGGCCUUUAUCGUCUAGCCAUUCUUUUAUAUCAUCAAGGGUGGCGUCAGUUGGGAAACCUUUAAUAUAAACAGAUCUGUUUUUUACAUCAUUCUUAUACUCAUCCGUCACUUCAGGGAGCAACAGAGGAUUGAGCAUCA
B19: chr8:124405102:124405103:-_ENSMUSG00000040010_ENSMUST00000045557|mus_mus|motif|central (ssRNA)
RNA: GGGAGUUCUACAGUCCGACGAUCCCCAAAAAAACAAAAAGCCUCACAAAACAGCAGACCUCUGUACCCCCCCCCCAGUCGGAUGUAACAGGCUAGCCAUUAAUACAAUAGUAAAAGACAUUAUAACCACAGCACUAUCUCAGGCAACAGAGGAUUGAGCAUCA
B20: chr1:23884524:23884525:-_ENSG00000117318_ENST00000374561|perfect_dup|FALSE|FALSE (ssRNA)
RNA: GGGAGUUCUACAGUCCGACGAUCUUUAAUAUACAUCGCAUUGUUACAGAAAGUCACCUUCCUGUAAAAAAGGUACAAAACCUAUAUACUCUAUUAUAGAGUUCAUAAAUCAGGGCAACAGAACCUUUCUCCAAGGAGACCAGACAACAGAGGAUUGAGCAUCA
B21: chr13:41369856:41369857:+_ENSMUSG00000091264_ENSMUST00000165561|mus_hu|FALSE|FALSE (ssRNA)
RNA: GGGAGUUCUACAGUCCGACGAUCGCACUUCAUUCUUGUACAAAGCAGGUAACACUAAACAGGAAGGUUGUUUAAUUCACAUCUCUUCUCCCUGGUAAACACUCAGCCCAGAGUUCAGUUGAGACAAACACGGAAACCUGGCAACAACAGAGGAUUGAGCAUCA
B22: chr8:122087627:122087628:-_ENSMUSG00000034189_ENSMUST00000036049|mus_mus|FALSE|FALSE (ssRNA)
RNA: GGGAGUUCUACAGUCCGACGAUCGCAUUAAAGGCGUGAGCCCCCACGCCCAGCCUGAGGAACAUCUUGAAAGCCAAUACUAUAAUCAGUCACCUGUAAAAGGAAAACAGGUGACUUCUCAAAAAAAAAAAAAAAAGAAAGAAACAACAGAGGAUUGAGCAUCA
B23: chr12:48362563:48362564:+_ENSG00000134291_ENST00000256686|hu_hu|hu_hu_hu_mus_False|98_108 (ssRNA)
RNA: GGGAGUUCUACAGUCCGACGAUCUCCGAAGGGUGAAUCAAGCCCCACUUGCGGGGGAAACUGUAAUCACUUUGUAUGGGGAAGGAAAAGAAACGCCAAAAACUUUCCAAAAAGCGGGGGUGGGGUGAGGCGGGAGGGGGAGGUCAACAGAGGAUUGAGCAUCA
B24: chr8:122087627:122087628:-_ENSMUSG00000034189_ENSMUST00000036049|mus_mus|motif|central (ssRNA)
RNA: B22 RNA with U80G, A81G

molecular target: T1, UNK ZnF1-3; assay: nsRBNS (natural sequence RNA bind-n-seq); RBNS binding buffer (assumed for nsRBNS): 25 mM Tris pH 7.5, 150 mM KCl, 3 mM MgCl2, 0.01% Triton X-100, 500 ug/ml BSA, 20 U/ml SUPERase-In, 4 C; UNK is unkempt and MSI1 is Musashi-1; names of the RNAs are library labels; protein concentration not given here; high values mean tight binding

Going from B1 to B2, the binding signal falls from 1.24 enrichment R to 0.697 enrichment R.

Going from B3 to B4, the binding signal rises from 0.993 enrichment R to 4.6 enrichment R.

Compared with B5, B6 is higher in binding signal: 1.4 enrichment R for the first, 1.52 enrichment R for the second.

Compared with B7, B8 is lower in binding signal: 5 enrichment R for the first, 0.681 enrichment R for the second.

Going from B9 to B10, the binding signal rises from 1.01 enrichment R to 1.57 enrichment R.

First: B11
Second: B12
The binding signal of the first is lower: 0.52 enrichment R for the first, 6.18 enrichment R for the second.

Going from B13 to B14, the binding signal rises from 1.07 enrichment R to 7.31 enrichment R.

Going from B15 to B16, the binding signal rises from 0.334 enrichment R to 1.12 enrichment R.

Compared with B17, B18 is lower in binding signal: 1.29 enrichment R for the first, 1.08 enrichment R for the second.

Compared with B19, B20 is lower in binding signal: 2.38 enrichment R for the first, 0.848 enrichment R for the second.

Going from B21 to B22, the binding signal rises from 1.42 enrichment R to 5.88 enrichment R.

First: B23
Second: B24
The binding signal of the first is lower: 1.98 enrichment R for the first, 4.56 enrichment R for the second.
